# C8 TRAIL sens – viability loss with TRAIL in NB7+C8 cells, primary screen, TRAIL sensitizer project, cell-based, ATPlite luminescence. inhibition (viability loss, TRAIL sensitization), % at 10 µM. 360,000 tested, 1% active. AID 624354, 2012;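 active = compounds causing at least 50% loss of cell viability in the single-dose screen, relative to plate controls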
# PPC-1+TRAIL kill – compounds killing PPC-1 cancer cells with TRAIL present, primary screen, TRAIL potentiator project, ATPLite luminescence, uHTS | PPC-1 cells + TRAIL, ATPLite viability luminescence | cell killing (% activity), % at 4 µM or 5 µM | 220,000 tested, 0.41% active;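 active = cell killing above 50% in the first pass at 4 µM, then a duplicate retest at 5 µM averaging 50% or more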;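 also: plate controls were cells with TRAIL plus DMSO for no effect and medium-only wells lacking cells for full effect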
# STAT1 blocker – STAT1 signaling inhibitors, primary screen, cell-based, HTS, luciferase reporter | inhibition, % at 5.5 µM | 200,000 tested, 0.35% active | NIH 3T3 STAT1-luciferase reporter, IFN-gamma, luminescence | AID 920, 2007;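 active = inhibition above a set limit, the mean inhibition across all tested compounds plus 3 SD, cut at about 34% in these data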;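 also: 0% = IFN-gamma with DMSO and 100% = IFN-gamma with 300 µM nifuroxazide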
# STAT3 blocker – IL-6 driven STAT3 reporter inhibitors, primary screen, U3A cells, luciferase, luminescence, MLSCN library. AID 862, 2007. inhibition, % at 5.5 µM. 190,000 tested, 0.89% active. IL-6 STAT3-luciferase reporter; host cell line lacks STAT1;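 active = inhibition above the mean inhibition across all screened compounds plus 3 SD, cut at about 44% in these data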;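 also: 0% = DMSO only wells and 100% = 100 µM nifuroxazide control wells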
# HSF1 inhib – HSF1 inhibitors in luciferase reporter cells, primary screen, cell-based, NIH3T3, luminescence | NIH3T3-HGL HSE-luciferase, MG132-induced, luminescence 8 h; active compounds read low | activity change, negative = inhibition, % at 7.5 µM (by protocol) | 300,000 tested, 0.77% active;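 active = more than half of replicate wells show activity change below -50%, luminescence cut by over half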;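 also: luciferase reports HSF-1 transcriptional activity via heat shock element; 0% = median of DMSO wells and -100% = zero luminescence signal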
# HSP90 inh – HSP90 inhibitors, primary screen, cell lysate, luminescence; Heat shock protein HSP 90 (rabbit reticulocyte lysate; luciferase refolding); Rabbit reticulocyte lysate, luciferase refolding luminescence, 3 h; inhibition, % at 5.6 µM; 290,000 tested, 0.91% active; AID 1789, 2009;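 active = inhibition above the screen-wide mean plus 3 SD, computed separately per campaign, cut at about 16% in these data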;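 also: 0% = DMSO wells and 100% = 60 µM geldanamycin wells; inhibitors lower the luminescence because luciferase stays unfolded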
# * = called active by the depositor; · = not tested or not shown. Sampled rows, rich in hits. Any-hit rate of the full collection: about 2.4%.
SMILES,C8 TRAIL sens,PPC-1+TRAIL kill,STAT1 blocker,STAT3 blocker,HSF1 inhib,HSP90 inh
COc1ccc(/C(N)=N/OC(=O)c2ccc3c(c2)OCO3)cc1OC,82*,49,-18,-7,-1,-2
CCC(=O)N1CCCC(C)(C(=O)NS(=O)(=O)c2ccccc2Cl)C1 (centres undefined),-16,·,·,·,·,·
S=c1nc(-c2ccccn2)c(-c2ccccn2)n[nH]1,-11,·,·,·,·,·
Cc1cc(C)c2sc(N(CCCN(C)C)C(=O)c3ccc(S(=O)(=O)N(C)C4CCCCC4)cc3)nc2c1,76*,·,·,·,2,·
C[C@@H](NC(=O)c1ncn2c1c(=O)[nH]c1ccc(Br)cc12)c1ccccc1,69*,·,·,·,·,·
COC(=O)c1ccc(/C=C2/SC(=S)N(CCCC(=O)Nc3ccccn3)C2=O)cc1,-1,20,2,-2,-10,3
Cc1cccc(C)c1NC(=O)C1(C)CN(S(C)(=O)=O)CC(=O)N1CC(F)(F)F (centres undefined),13,·,·,·,·,·
Cc1ccc(C(=O)N/N=C\c2ccc[nH]2)cc1[N+](=O)[O-],86*,24,5,22,-14,1
O=C(C1=C[C@@H](c2ccc(Br)cc2)C[C@@H](OCCCCO)O1)N1CCN(Cc2ccc3c(c2)OCO3)CC1,0,4,7,·,13,12
CCN(CC)CCCNc1nc2ccccc2c2[nH]c3ccc(OC)cc3c12,41,·,·,·,-184,·
COCCCn1c(SCC(=O)NC2CCCCC2)nc2ccccc2c1=O,2,·,·,·,3,-1
Cc1nc(Cl)c(C(=O)NCc2ccccc2)c(C)c1Cl,13,24,-5,20,-4,0
CC(C=NNC(=O)C(=O)NN=CC(C)=Cc1ccccc1)=Cc1ccccc1,15,·,·,·,·,·
O=C(c1ccc(COc2ccccc2Cl)o1)N1CCCC1,-5,1,35*,19,0,6
O=C(CC1CCCC1)Nc1nc2ccccc2[nH]1,51*,3,-48,-6,23,-6
COc1cc(SC#N)ccc1N=Cc1c(C)[nH]n(-c2ccc(Cl)cc2)c1=O,68*,25,-5,-52,1,9
CCCC1=Nc2cc(C(=O)NCCCN3CCN(C)CC3)ccc2Sc2ccccc21,17,·,·,·,-51*,2
COc1cccc(OC)c1-c1nn2c(-c3cc(-c4ccccc4)n[nH]3)nnc2s1,12,-18,-4,18,-1,2
CCc1nc(N)nc(N)c1-c1ccc(Cl)c(N=[N+]=[N-])c1,83*,·,·,·,-1,·
CCc1ccc(Nc2nnc(SCC(=O)Nc3sccc3C(N)=O)s2)cc1,45,24,-6,-7,5,-2
Cc1ccc(C)c(NCCCCC(=O)O)c1,-9,·,·,·,·,·
N/C(=N\OC(=O)c1ccccc1)C(C(=O)NOC(=O)c1ccccc1)C1CCCCC1 (centres undefined),91*,·,·,·,·,·
CC(=O)Nc1ccc(S(=O)(=O)NC2(C(F)(F)F)C(=O)Nc3c2c(=O)[nH]c(=O)n3C)cc1 (centres undefined),-11,2,5,3,-3,4
CCC(=O)Nc1ccc(NC(=O)c2ccco2)cc1,57*,29,-34,8,·,0
O=C1/C(=C\c2ccc([N+](=O)[O-])cc2)CCc2ccccc21,78*,41,0,-1,29,2
SMILES,C8 TRAIL sens,PPC-1+TRAIL kill,STAT1 blocker,STAT3 blocker,HSF1 inhib,HSP90 inh
O=C(CSc1ncnc2nc[nH]c12)c1ccc(Cl)cc1,74*,·,·,·,-1,10
COc1ccc(S(=O)(=O)NC(=O)C2(C)CCN2C(=O)CC2CCCC2)cc1 (centres undefined),-24,·,·,·,·,·
O=C(Nc1nnc(-c2cc(Cl)ccc2Cl)o1)c1ccco1,52*,·,·,·,-3,·
Cc1ccc(/C=C(/C#N)c2nc(CCN3C(=O)c4ccccc4C3=O)cs2)cc1,-3,4,0,8,-53*,0
O=C(O)CNS(=O)(=O)c1ccc(Br)s1,9,26,3,-2,-3,-2
CC(C(=O)NC1CCCC1)n1c(-c2ccccn2)nc2ccccc21 (centres undefined),-24,·,·,·,·,·
COC(=O)[C@@]12C[C@@H](CC(=O)N3CCN(C(=O)c4ccco4)CC3)C(=O)N(Cc3ccccc3)C1=CCC(C)(C)C2,1,·,·,·,·,·
CCOC(=O)c1c(C)[nH]c(C(=O)OCC(=O)Nc2sccc2C(N)=O)c1C,56*,·,·,·,-75*,·
Cc1c(C)c2ccc(OCC(=O)N3CCC(C(=O)O)CC3)cc2oc1=O,12,·,·,·,4,16*
COc1cccc(-c2cc(C(=O)Nn3cnnc3)c3ccccc3n2)c1,52*,19,6,12,-9,5
Cc1cc(N)n(Cc2ccc(Cl)cc2)n1,6,5,7,-1,·,0
C=CCN=c1scc(-c2ccc(F)cc2)n1/N=C/c1ccccn1,44,17,-22,-5,27,4
COc1ncnc2sc(-c3ccccc3)cc12,-1,-2,-17,0,26,0
O=C(O)CSc1nnc(-c2ccc3c(c2)OCO3)o1,-12,-24,2,-5,-8,3
COc1cc2nc(SCc3ccc(Cl)cc3Cl)n(Cc3cccs3)c(=N)c2cc1OC,9,12,-4,-8,4,-10
COC(=O)c1sc2nc(-c3ccco3)ccc2c1N,57*,14,-45,26,39,1
O=C(Nc1nnc([C@H]2C[C@H](O)[C@@H](CO)O2)s1)c1ccc(Oc2ccccc2)cc1,-4,·,·,·,·,·
O=C1C(c2ccncc2)=C(O)c2ccccc21,54*,25,-1,27,5,16*
CCOC(=O)c1cn(-c2ccc(F)c(F)c2F)c2c(F)c(F)c(F)cc2c1=O,64*,-2,-1,0,2,-9
O=C(NNc1c2ccccc2nc2ccccc12)c1ccccc1O,0,16,-9,6,9,-6
CC(C)Oc1cccc(NC(=O)C2(C)CCCN2C(=O)C(C)C)c1 (centres undefined),-11,·,·,·,·,·
N#Cc1c(NC(=O)c2ccccc2Cl)n(Cc2ccccc2)c2nc3ccccc3nc12,14,5,1,1,·,6
Cc1c(C(=O)NCc2ccc(C(F)(F)F)cc2)sc(=O)n1Cc1ccc(S(=O)(=O)N(C)C)cc1,9,·,·,·,·,·
C=CC(=O)N1C/C(=C/c2ccccc2)C(=O)/C(=C\c2ccccc2)C1,92*,·,·,·,·,·
COc1ccc2nnc(-c3ccc(C(F)(F)F)cc3)n2n1,4,9,·,·,-89*,-3
CC(C)=CCC[C@H](C)C[C@@H]1Cc2[nH][nH]c(=O)c2[C@H](c2ccc(F)cc2)O1,-22,·,·,·,·,·
CCOC(=O)CNC(=O)CSc1nnc(NC(=O)c2ccc3c(c2)OCO3)s1,83*,·,·,·,3,4
CN(C(=O)c1ccccc1C(=O)OCC(=O)Nc1ccc(S(N)(=O)=O)cc1)c1ccccc1,9,·,·,·,-79*,·
CCOC(=O)/C(=C/c1ccc(OC(F)F)cc1)C1=Nn2c(nnc2-c2ccc(Cl)cc2)SC1,90*,·,·,·,·,·

# Assay outcomes deposited in PubChem by several laboratories.
